Measurements as given in PubChem BioAssay (NCI).
“And” between values parts separate entries of the source, which are not always exact repeats. Equal entries are not always repeated. The panel holds about 83,000 compounds, 20% with a hit somewhere; the sample as a whole holds those more often.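 Results are percent growth after 48 hours of single-concentration exposure. 100 means growth as in untreated cells, lower positive values show inhibition; negative values down to -100 show cell death.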 The source made the active and inactive calls. How the source made its calls: active means growth percent below 10; inactive means the rest.

These compounds were tested on NCI-H460 lung (assay: NCI-60 one-dose screen, 48 h (100 = growth as untreated, 0 = no growth, -100 = all killed)). Conditions: 10 µM unless noted.

With `CC(=O)Nc1cccc2c1CCCC2` as the compound, how does the growth read?
Its growth is 101% (inactive) and 111% (inactive).

How did the growth turn out when `Clc1ccc(SSc2ccc(Cl)cc2)cc1` was run?
Its growth is 98.1% (inactive) and 79.5% (inactive).

With `Cc1nnc(NC/C=C/c2ccccc2)s1` as the compound, how does the growth read?
Its growth is 105% (inactive) and 108% (inactive).

Which growth does the source give for `Cc1cccc(/C=C\C(=O)c2ccccc2)c1` here?
Its growth is 109% (inactive) and 100% (inactive).

With `COC(=O)[C@H]1CCCN1C(=O)C1CCCN1C(=O)[C@@H](Cc1ccccc1)NC(=S)Nc1cc(C(F)(F)F)cc(C(F)(F)F)c1` (stereo partly specified) as the compound, how does the growth read?
Its growth is 102% (inactive) and 94.5% (inactive).

`CNc1cc(-c2cccc(OC(F)(F)F)c2)nc2ccc(N3CCCC3)cc12` was tested. Which growth did it give?
Its growth is -68% (active) and -62.5% (active) and -65.4% (active).

How did the growth turn out when `O=[N+]([O-])c1ccc(-n2[nH]nnc2=S)cc1` was run?
The growth was 110% (inactive).

`O=[N+]([O-])c1ccc(Oc2ccccc2)cc1` was tested. Which growth did it give?
Its growth is 103% (inactive) and 102% (inactive).

How did the growth turn out when `CC(C(=O)O)n1cc(C#N)c(=O)[nH]c1=O` (stereo unspecified) was run?
Its growth is 115% (inactive) and 112% (inactive).

Which growth does the source give for `CNC(=O)c1cc(Oc2ccc(NC(=O)Nc3ccc(Cl)c(C(F)(F)F)c3)cc2)ccn1` here?
Its growth is 6.19% (active) and 2.65% (active).

`COc1ccc(/C(C#N)=C/c2ccccn2)cc1` was tested. Which growth did it give?
Its growth is 105% (inactive) and 103% (inactive).

`Nc1n[nH]c(=S)n1-c1ccc(Cl)cc1` was tested. Which growth did it give?
Its growth is 99.6% (inactive).

For `CCOC(=O)C(C(=O)OCC)C(c1ccccc1)N1CCN(c2ccccc2)CC1` (stereo unspecified), which growth is on record?
The growth was 116% (inactive) and 109% (inactive).

`OCCN1CCN(CCO)CC1` was tested. Which growth did it give?
Its growth is 111% (inactive) and 98.6% (inactive) and 108% (inactive).

Which growth does the source give for `CC1=C(/C=C/C(C)=C/C=C/C(C)=C/C=N/NC(=S)NC(=S)N/N=C/C=C(C)/C=C/C=C(C)/C=C/C2=C(C)CCCC2(C)C)C(C)(C)CCC1` here?
The growth was 8.37% (active) and -6.69% (active).

Which growth does the source give for `NC(=O)NO` here?
Its growth is 106% (inactive) and 62.3% (inactive).

How did the growth turn out when `CN(Cc1ccccc1)Cc1ccccc1` was run?
The growth was 110% (inactive).

For `O=C(Cc1cccc2ccccc12)N/N=C/c1ccc2c(c1)CCC2`, which growth is on record?
The growth was 81.5% (inactive).

How did the growth turn out when `O=C(CN1CCN(c2cc3c(cc2F)c(=O)c(C(=O)O)cn3C2CC2)CC1)Nc1ccc(Cl)cc1` was run?
The growth was 88% (inactive) and 90.1% (inactive).

For `CCN(CC)CCC(CNc1c2ccc([N+](=O)[O-])cc2nc2cc(OC)c(OC)cc12)c1ccccc1` (stereo unspecified), which growth is on record?
The growth was 6.85% (active) and -100% (active).

With `CN(C)c1ccc2nc3ccc(N)cc3[n+](-c3ccccc3)c2c1` as the compound, how does the growth read?
Its growth is 9.65% (active) and 9.63% (active).

Which growth does the source give for `O=C(/C=C/c1ccccn1)c1ccccc1O` here?
Its growth is 65.2% (inactive) and 101% (inactive).

With `CCCCCN(CCCCC)CC(O)c1cc2c(c3ccccc13)CCCC2` (stereo unspecified) as the compound, how does the growth read?
Its growth is 38.7% (inactive) and 25.8% (inactive).

`O=C(Nc1ccc(Br)cc1)c1cc(Br)ccc1O` was tested. Which growth did it give?
The growth was 2.62% (active) and 3.86% (active).

`Clc1ccc(NC(Nc2ccc(Cl)cc2)C(Cl)(Cl)Cl)cc1` was tested. Which growth did it give?
The growth was 93.9% (inactive) and 105% (inactive).

`NC(=S)N/N=C(\c1ccc(Br)cc1)C1CC1` was tested. Which growth did it give?
Its growth is 104% (inactive) and 102% (inactive).

`CC[N+](CC)(CC(=O)Nc1c(C)cccc1C)Cc1ccccc1` was tested. Which growth did it give?
Its growth is 100% (inactive) and 101% (inactive).

With `NS(=O)(=O)c1cc2c(cc1Cl)NC(C(Cl)Cl)NS2(=O)=O` (stereo unspecified) as the compound, how does the growth read?
The growth was 110% (inactive) and 114% (inactive).

How did the growth turn out when `CC(=O)c1ccccc1O` was run?
Its growth is 105% (inactive) and 107% (inactive) and 103% (inactive).

Which growth does the source give for `Cc1n[nH]c(=O)n(/N=C\c2c[nH]c3ccccc23)c1=O` here?
The growth was 107% (inactive).

Which growth does the source give for `COc1cc2c(c(OC)c1OC)-c1ccc(OC)c(=O)cc1[C@@H](NC(C)=O)CC2` here?
Its growth is 4.46% (active) and 1.09% (active) and 2.92% (active).

`O[C@H](c1cc(C(F)(F)F)nc2c(C(F)(F)F)cccc12)[C@@H]1CCCCN1` was tested. Which growth did it give?
The growth was 27.7% (inactive) and 23.6% (inactive).

With `COc1cc2nc(N3CCN(C(=O)C4COc5ccccc5O4)CC3)nc(N)c2cc1OC` (stereo unspecified) as the compound, how does the growth read?
The growth was 101% (inactive) and 98.5% (inactive) and 117% (inactive).

With `COc1ccc(-c2cn[nH]c2-c2cc(OC)c(OC)c(OC)c2)cc1N` as the compound, how does the growth read?
The growth was 4.87% (active) and 8.68% (active).

For `CC1CCCC(=O)O1` (stereo unspecified), which growth is on record?
Its growth is 104% (inactive) and 112% (inactive).

`CCNC(=O)Nc1ccc(-c2nc3c(c(N4CCOC[C@@H]4C)n2)CCN(C2COC2)C3)cc1` was tested. Which growth did it give?
The growth was 25.7% (inactive) and 14.3% (inactive).
